Records with an inconclusive call do not appear. Where a call stands in place of a potency, no number is given. A number with no mark means an inactive call. Activity calls are given as the source filed them. Calls follow the shape of the dose curve; as a rule, active = well fitted cell-killing curve with a large enough effect; inconclusive = small, poorly fitted or top-dose-only effect, or effect the other way; inactive = flat fitted curve, though single readings scatter. Where a SMILES comes first, the peptide text is derived from it. [ ]: non-standard residue; d: D form. 2Abz = Nc1ccccc1C(=O)O

In this experiment the test system is Es-2. The experiment can be described thus: Primary qHTS to identify gynecologic anti-cancer compounds using libraries of approved drugs and bioactive compounds (AID 1345084). Also: nearly all actives have a fitted effect of over 55% in size. The following applies: Gynecologic cancer cell panel viability, ATPlite luminescence, 48 h; series mostly up to 57.5 µM. The method in brief: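 Five-concentration response, 48 h; readout is ATP-driven luciferase luminescence.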
As for `CC(=O)O[C@H](C[C@@H](C)[C@H]1C(=O)[C@H](O)[C@@]2(C)[C@@H]3CCC4C(C)(C)[C@@H](O[C@@H]5OC[C@H](O)[C@H](O)[C@H]5O)CC[C@@]45C[C@@]35CC[C@]12C)[C@@H]1OC1(C)C` (stereo partly drawn), the Potency entry is “inactive”.
For `CC1OC(OC2C(C)OC(OC3C(OC(=O)/C=C/c4ccc(O)cc4)C(CO)OC(OC4(COC(=O)/C=C/c5ccc(O)cc5)OC(CO)C(O)C4O)C3OC3OCC(O)(CO)C3O)C(O)C2O)C(O)C(O)C1O` (stereo not drawn), the activity change, negative = cytotoxicity was -0.759% [at 11.6 µM].
On to `CC(/C=C/[C@]1(O)[C@@]2(C)CO[C@@]1(C)C[C@@H](O)C2)=C\C(=O)O[C@@H]1O[C@H](CO)[C@@H](O)[C@H](O)[C@H]1O`, for which the Potency result was “inactive”.
Same read-out and setting: for `C=C1C(=O)OC2CC(C)=C(C(C)CCCO[C@@H]3O[C@H](CO)[C@@H](O)[C@H](O)[C@H]3O)C(O)C12` (stereo partly drawn) the value was “inactive”; for `O=C(O[C@H]1[C@@H]2C[C@@H]3OC[C@@](O)([C@H]2[C@H](O[C@@H]2O[C@H](CO)[C@@H](O)[C@H](O)[C@H]2O)O3)[C@@H]1O)c1ccccc1`, “inactive”; for `CC(=O)c1c(C)cc(O)cc1O[C@@H]1O[C@H](CO)[C@@H](O)[C@H](O)[C@H]1O`, “inactive”.
Same read-out and setting: for `CC1CCC(=O)CC(O)C(O)CC(=O)O1` (stereo not drawn) the value was “inactive”; for `CC1(C)CC2C(O)C3=C(CC(C)(O)C2C1)C(=O)OC3O` (stereo not drawn), “inactive”.
As for `CC[C@H](/C=C/[C@@H](C)[C@H]1CC[C@H]2[C@@H]3CC=C4C[C@@H](O)CC[C@]4(C)[C@H]3CC[C@]12C)C(C)C`, the activity change, negative = cytotoxicity is 0.911% [at 6.55 µM].
`CC(=O)O[C@H]1[C@H](C)[C@@H](O)[C@H]2[C@@H]1C=C(C(=O)O)[C@H]1C[C@@H]3[C@H]([C@H]21)[C@H]1C(=O)O[C@@H]2CC[C@@]3(C)O[C@]1(O)[C@@H]2C`: the Potency result is “inactive”.
In the case of `CC(=O)OC(CSC1CCC(=O)OC(C)CCC(=O)C1)C(=O)O` (stereo not drawn), the Potency result was “inactive”.
Consider `CC(/C=C/C1(O)C(C)CC(O)CC1(C)C)OC1OC(CO)C(O)C(O)C1O` (stereo not drawn), for which the Potency result is “inactive”.
Regarding `CC(=O)N[C@H]1CCN(c2ccc(C3=NOC(CN[S+](=O)([O-])C(C)C)C3)cc2F)C1` (stereo partly drawn), the Potency result is “inactive”.
Still for that read-out and setting: the same measure for `CC1CCC2C(C)(C)C(O)CCC2(C)C12Cc1c(O)cc3c(c1O2)C(N)=NC3` (stereo not drawn): “inactive”; for `CNC(=O)Nc1ccc(OC)c(NC(=O)NC(=O)c2cc(F)c(F)cc2Cl)c1`: “inactive”.
Same read-out and setting: for `CCCC(N[C@@H](C)C(=O)N1[C@H](C(=O)O)C[C@@H]2CCCC[C@@H]21)C(=O)OCC` (stereo partly drawn) the value was “inactive”.
Consider `C/C=C(\C)C(=O)O[C@@H](C)[C@H]1CC[C@]2(O)C3CCC4C[C@@H](OC5CC(OC)C(OC6CC(OC)C(OC7CC(OC)C(OC8OC(C)C(OC9OC(CO)C(O)C(O)C9O)C(OC)C8O)C(C)O7)C(C)O6)C(C)O5)CC[C@]4(C)C3[C@H](O)[C@@H](O)[C@]12C` (stereo partly drawn), for which the activity change, negative = cytotoxicity is 10.2% [at 6.55 µM].
With `CC1OC(O[C@H]2[C@@H](O)C[C@@]3(C)C([C@H](O)C[C@]4(C)C3CC=C3C5CC(C)(C)CC[C@]5(C(=O)OC5OC(CO)C(O)C(O)C5OC5OCC(OC6OCC(OC7OCC(O)C(O)C7O)C(O)C6O)C(OC6OCC(O)(CO)C6O)C5O)CC[C@]34C)[C@]2(C)CO)C(O)C(O)C1O` (stereo partly drawn), the activity change, negative = cytotoxicity was -1.65% [at 6.55 µM].
`CCC(=O)N[C@@H]1Cc2ccccc2[C@H](c2ccccc2)C1`: the Potency result was “inactive”.
Regarding `CCC(C)C1NC(=O)C2CCCN2C(=O)C(C(C)C)NC(=O)c2ccccc2NC(=O)C(Cc2ccc(O)cc2)NC(=O)C(C)NC(=O)C(C(C)O)NC1=O` (stereo not drawn) (cyclo([2Abz]VPITAY); configuration not given here), the Potency entry was “inactive”.
On the same count and under the same terms, the same measure for `C=C1CCC2C(C)(C(=O)O)CC(O)CC2(C)C1CC/C(C)=C/C(=O)O` (stereo not drawn): “inactive”; for `COc1cc([C@@H]2Oc3c(OC)cc(CCCO)cc3[C@@H]2CO[C@@H]2O[C@H](CO)[C@@H](O)[C@H](O)[C@H]2O)ccc1O`: “inactive”; for `COc1cccc(-c2ccc([C@@H](Oc3cc(-c4ccc(C[C@H](N)C(=O)O)cc4)nc(N)n3)C(F)(F)F)cc2)c1`: “inactive”.
The same measure, in the same setting: the same measure for `CCNC(=O)CCC/C=C\C[C@@H]1[C@@H](/C=C/C(O)CCc2ccccc2)[C@@H](O)C[C@@H]1O` (stereo partly drawn): “inactive”; for `Cc1[nH]cnc1C1CCN(c2nc3cccc4c3n2CCC4=O)CC1`: “inactive”.
Consider `C=C(C)[C@@H](C)[C@H]1O[C@]23C[C@]4(CO2)C(CCC2[C@@]5(C)CC[C@H](O[C@@H]6OC[C@H](O)[C@H](O[C@@H]7O[C@H](CO)[C@@H](O)[C@H](O)[C@H]7O)[C@H]6O[C@@H]6O[C@@H](CO)[C@H](O)[C@H]6O)C(C)(C)C5CC[C@]24C)C3[C@@](C)(O)[C@@H]1OC(C)=O` (stereo partly drawn), for which the activity change, negative = cytotoxicity is 4.13% [at 11.6 µM].
As to `C/C1=C\C[C@H](O[C@@H]2O[C@H](CO)[C@@H](O)[C@H](O)[C@H]2O)/C(C)=C/[C@H]2OC(=O)[C@H](C)[C@@H]2CC1`, the Potency entry was “inactive”.
Same read-out and setting: for `COC(=O)[C@H](CC1C=NC=N1)NCC12CC3CC(CC(C3)C1)C2` (stereo partly drawn) the value was “inactive”; for `CC(C)C1=CCC(C)(O)C(OC2OC(CO)C(O)C(O)C2O)C1` (stereo not drawn), “inactive”; for `COc1cc(NC(=O)c2ccccn2)ccc1Cl`, “inactive”.
The same measure, in the same setting: the same measure for `NCCOCCOCCNC(=O)Cc1ccc(Nc2nc(NCc3ccc(F)cc3)nc(NCC3CCCCC3)n2)cc1`: “inactive”; for `CCC(NC(=O)CC(NC(=O)C(CO)NC(=O)C(CC)NC(=O)c1ccc[nH]1)c1ccccc1)C(=O)O` (stereo not drawn): “inactive”.
Still for that read-out and setting: for `C=C1C[C@]23C[C@H]1CC[C@H]2[C@@]12C=C[C@H](O)[C@@](C)(C(=O)O1)[C@H]2[C@@H]3C(=O)O` the value was “inactive”; for `CC(C)CC(=O)OC[C@H]1O[C@@](COC(=O)CC(C)C)(O[C@H]2O[C@H](CO)[C@@H](O)[C@H](O)[C@H]2O)[C@@H](OC(=O)CC(C)C)[C@@H]1OC(=O)CC(C)C`, “inactive”; for `COc1cc(C2c3cc(O)c(OC)cc3CC(CO)C2CO)ccc1O` (stereo not drawn), “inactive”.
Turning to `N#CCc1ccc(O)cc1O[C@@H]1O[C@H](CO)[C@@H](O)[C@H](O)[C@H]1O`, the Potency entry is “inactive”.
The same measure, in the same setting: for `C=C1C[C@@]23CC[C@@H]4[C@](C)(C(=O)O)CCC[C@@]4(C)C2=CC[C@H]1C3` the value was “inactive”.
On the same count and under the same terms, the same measure for `C[C@@H]1O[C@@H](O[C@H]2[C@H](OC(C#N)c3ccc(O)cc3)O[C@H](CO)[C@@H](O)[C@@H]2O)[C@H](O)[C@H](O)[C@H]1O` (stereo partly drawn): “inactive”.

The values are drawn from PubChem BioAssay (NCATS).
